Results filed as inconclusive are left out. The source made the active and inactive calls. The call rests on the fitted dose curve; in most records, active means well fitted curve in the direction sought with a large enough effect; inconclusive means small, poorly fitted or top-dose-only effect, or another doubt; inactive means no such curve, though single readings can be large; an effect the other way counts as inactive or inconclusive.
Legend:
[1] = Quantitative High-Throughput drug screen in 47 multiple myeloma cell lines against the NCATS MIPE library collection: KMS26_JCRB cell viability assay (AID 1918975); further: nearly all actives have a fitted effect of over 45% in size
In short: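 Steps: seed 500 cells per well; pin-transfer MIPE 4.0 library; incubate 48 h at 37C, 5% CO2, humidified; add CellTiter-Glo, 5 min room temperature; read luminescence.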

[2] = Quantitative High-Throughput drug screen in 47 multiple myeloma cell lines against the NCATS MIPE library collection: MMM1_PLB cell viability assay (AID 1918976); further: nearly all actives have a fitted effect of over 35% in size
In short: (§1)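 Myeloma cells (500/well) treated with MIPE 4.0 compounds for 48 h at 37 °C, 5% CO2. Viability read as ATP via CellTiter-Glo luminescence after 5 min at RT; DMSO-only wells = 100%, media-only = 0% viability.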

[3] = Quantitative High-Throughput drug screen in 47 multiple myeloma cell lines against the NCATS MIPE library collection: MOLP8_DSMZ cell viability assay (AID 1918977); further: nearly all actives have a fitted effect of over 45% in size
In short: as §1

[4] = Quantitative High-Throughput drug screen in 47 multiple myeloma cell lines against the NCATS MIPE library collection: NCIH929_DSMZ cell viability assay (AID 1918978); further: nearly all actives have a fitted effect of over 35% in size
In short: as §1

[5] = Quantitative High-Throughput drug screen in 47 multiple myeloma cell lines against the NCATS MIPE library collection: MM1R_ATCC cell viability assay (AID 1918981); further: nearly all actives have a fitted effect of over 35% in size
In short: as §1

[6] = Quantitative High-Throughput drug screen in 47 multiple myeloma cell lines against the NCATS MIPE library collection: KMS28PE_JCRB cell viability assay (AID 1918983); further: nearly all actives have a fitted effect of over 35% in size
In short: as §1

[7] = Quantitative High-Throughput drug screen in 47 multiple myeloma cell lines against the NCATS MIPE library collection: OCIMY5_PLB cell viability assay (AID 1918988); further: nearly all actives have a fitted effect of over 65% in size
In short: as §1

[8] = Quantitative High-Throughput drug screen in 47 multiple myeloma cell lines against the NCATS MIPE library collection: OPM1_PLB cell viability assay (AID 1918989); further: nearly all actives have a fitted effect of over 40% in size
In short: as §1

[9] = Quantitative High-Throughput drug screen in 47 multiple myeloma cell lines against the NCATS MIPE library collection: U266_ATCC cell viability assay (AID 1919864); further: nearly all actives have a fitted effect of over 35% in size
In short: as §1

[10] = Quantitative High-Throughput drug screen in 47 multiple myeloma cell lines against the NCATS MIPE library collection: XG6_PLB cell viability assay (AID 1919865); further: nearly all actives have a fitted effect of over 40% in size
In short: as §1

[11] = Quantitative High-Throughput drug screen in 47 multiple myeloma cell lines against the NCATS MIPE library collection: OCIMY1_PLB cell viability assay (AID 1918979); further: nearly all actives have a fitted effect of over 35% in size; on viability: series mostly up to about 46 µM
In short: as §1

[12] = Quantitative High-Throughput drug screen in 47 multiple myeloma cell lines against the NCATS MIPE library collection: MM1S_ATCC cell viability assay (AID 1918980); further: nearly all actives have a fitted effect of over 45% in size
In short: as §1

[13] = Quantitative High-Throughput drug screen in 47 multiple myeloma cell lines against the NCATS MIPE library collection: LP1_DSMZ cell viability assay (AID 1918982); further: nearly all actives have a fitted effect of over 35% in size
In short: as §1

[14] = Quantitative High-Throughput drug screen in 47 multiple myeloma cell lines against the NCATS MIPE library collection: VP6_DJ cell viability assay (AID 1919867); further: nearly all actives have a fitted effect of over 40% in size
In short: as §1

[15] = Quantitative High-Throughput drug screen in 47 multiple myeloma cell lines against the NCATS MIPE library collection: OCIMY7_PLB cell viability assay (AID 1918987); further: nearly all actives have a fitted effect of over 65% in size
In short: as §1

[16] = Quantitative High-Throughput drug screen in 47 multiple myeloma cell lines against the NCATS MIPE library collection: SKMM1_PLB cell viability assay (AID 1919863); conditions: SKMM1 myeloma viability, CellTiter-Glo ATP, 48 h; viability: hits give low values; further: nearly all actives have a fitted effect of over 35% in size; on viability: series mostly up to about 46 µM
In short: as §1

[17] = Quantitative High-Throughput drug screen in 47 multiple myeloma cell lines against the NCATS MIPE library collection: XG1_PLB cell viability assay (AID 1919866); further: nearly all actives have a fitted effect of over 35% in size
In short: as §1

[18] = Quantitative High-Throughput drug screen in 47 multiple myeloma cell lines against the NCATS MIPE library collection: KMS34_JCRB cell viability assay (AID 1918985); further: nearly all actives have a fitted effect of over 40% in size
In short: as §1

[19] = Quantitative High-Throughput drug screen in 47 multiple myeloma cell lines against the NCATS MIPE library collection: L363_DSMZ cell viability assay (AID 1918984); further: nearly all actives have a fitted effect of over 40% in size
In short: as §1
Potency means the concentration at half of the fitted maximal effect.

Oc1cccc(-c2nc(N3CCOCC3)c3oc4ncccc4c3n2)c1
active: Potency [1] 0.215 µM | Potency [2] 0.0679 µM | Potency [3] 0.0152 µM | Potency [4] 0.0191 µM | Potency [5] 0.0679 µM | Potency [6] 0.0762 µM | Potency [7] 0.382 µM | Potency [8] 0.0855 µM | Potency [9] 0.054 µM | Potency [10] 0.136 µM

Cc1cccc(-c2nn(C(=S)Nc3ccccc3)cc2-c2ccnc3ccccc23)n1
active: Potency [1] 6.62 µM | Potency [2] 16.6 µM | Potency [4] 2.35 µM | Potency [12] 16.6 µM | Potency [13] 20.9 µM | Potency [6] 18.7 µM | Potency [7] 1.48 µM | Potency [8] 6.62 µM | Potency [14] 9.35 µM
inactive: Potency [11] | Potency [10]

Nc1nc2[nH]cc(CCc3ccc(C(=O)N[C@@H](CCC(=O)O)C(=O)O)cc3)c2c(=O)[nH]1
inactive: Potency [1] | Potency [4] | Potency [11] | Potency [5] | Potency [13] | Potency [6] | Potency [15] | Potency [10] | Potency [17]
active: Potency [2] 2.09 µM | Potency [8] 2.96 µM | Potency [16] 5.26 µM

CCOC(=O)N[C@@H]1CC[C@@H]2[C@@H](C1)C[C@H]1C(=O)O[C@H](C)[C@H]1[C@@H]2C=Cc1ccc(-c2cccc(F)c2)cn1
inactive: Potency [1] | Potency [3]
active: Potency [5] 20.9 µM | Potency [7] 23.5 µM | Potency [17] 16.6 µM

CC(C)NCC(O)COc1ccc(COCCOC(C)C)cc1 (stereo unspecified)
active: Potency [2] 7.43 µM
inactive: Potency [1] | Potency [4] | Potency [11] | Potency [12] | Potency [13] | Potency [18] | Potency [9] | Potency [10] | Potency [17]

CC(c1cc2ccccc2s1)N(O)C(N)=O (stereo unspecified)
inactive: Potency [1] | Potency [3] | Potency [4] | Potency [11] | Potency [12] | Potency [5] | Potency [13] | Potency [6] | Potency [8] | viability [16] 118% | Potency [9] | Potency [10] | Potency [17]
active: Potency [14] 3.32 µM

c1ccc(-c2nn3c(c2-c2ccnc4cc(OCCN5CCOCC5)ccc24)CCC3)nc1
inactive: Potency [1] | Potency [8] | Potency [10]
active: Potency [2] 26.4 µM | Potency [14] 1.87 µM

CO[C@@H]1[C@H](N(C)C(=O)c2ccccc2)C[C@H]2O[C@]1(C)n1c3ccccc3c3c4c(c5c6ccccc6n2c5c31)C(=O)NC4
active: Potency [1] 3.72 µM | Potency [2] 2.64 µM | Potency [3] 1.32 µM | Potency [4] 0.935 µM | Potency [11] 5.26 µM | Potency [12] 4.69 µM | Potency [6] 5.26 µM | Potency [19] 1.66 µM | Potency [18] 1.32 µM | Potency [7] 1.48 µM | Potency [8] 1.18 µM | Potency [16] 8.33 µM | Potency [9] 3.72 µM | Potency [10] 0.372 µM | Potency [17] 0.935 µM | Potency [14] 0.418 µM

CC[C@H](Nc1ncnc2nc[nH]c12)c1nc2cccc(F)c2c(=O)n1-c1ccccc1
active: Potency [1] 13.2 µM | Potency [2] 18.7 µM | Potency [3] 23.5 µM | Potency [4] 8.33 µM | Potency [11] 16.6 µM | Potency [12] 0.118 µM | Potency [7] 20.9 µM | Potency [8] 14.8 µM | Potency [16] 16.6 µM | Potency [10] 13.2 µM

CCc1ccc(CCOc2ccc(CC3SC(=O)NC3=O)cc2)nc1 (stereo unspecified)
active: Potency [2] 8.33 µM
inactive: Potency [1] | Potency [3] | Potency [4] | Potency [11] | Potency [5] | Potency [18] | Potency [8] | Potency [9]

O=C(O)[C@@H](c1ccc(OCc2ccc3ccccc3n2)cc1)C1CCCC1
inactive: Potency [3] | Potency [4] | Potency [11] | Potency [12] | Potency [13] | Potency [6] | Potency [19] | Potency [18] | Potency [8] | viability [16] 106% | Potency [9]
active: Potency [1] 0.0012 µM | Potency [15] 5.9 µM | Potency [17] 5.26 µM | Potency [14] 5.9 µM

Cn1cnc([N+](=O)[O-])c1Sc1ncnc2nc[nH]c12
active: Potency [1] 11.8 µM | Potency [4] 16.6 µM | Potency [15] 11.8 µM | Potency [8] 4.69 µM | Potency [9] 10.5 µM | Potency [17] 5.26 µM | Potency [14] 16.6 µM
inactive: Potency [3] | Potency [11] | Potency [6]

O=C(Nc1nc2ccccc2n1CCN1CCOCC1)c1cccc([N+](=O)[O-])c1
active: Potency [1] 29.6 µM | Potency [2] 13.2 µM | Potency [12] 9.35 µM | Potency [5] 18.7 µM | Potency [15] 1.87 µM | Potency [7] 5.9 µM | Potency [9] 14.8 µM | Potency [10] 1.32 µM | Potency [17] 4.18 µM

CCn1cc(C(=O)O)c(=O)c2cc(F)c(N3CCNC(C)C3)c(F)c21 (stereo unspecified)
active: Potency [8] 11.8 µM
inactive: Potency [1] | Potency [3] | Potency [4] | Potency [11] | Potency [13] | Potency [19] | Potency [18] | Potency [7] | viability [16] 140% | Potency [10] | Potency [17] | Potency [14]

CCOc1cc(C(=O)Nc2ccc(Cl)c(-c3nc4ccccc4[nH]3)c2)cc(OCC)c1OCC
active: Potency [2] 20.9 µM | Potency [5] 13.2 µM | Potency [13] 14.8 µM | Potency [15] 0.418 µM
inactive: Potency [1] | Potency [3] | Potency [18]

— PubChem BioAssay (NCATS)
